We go through eight compounds from PubChem BioAssay (NCI).

Holding throughout (assay): NCI-60 one-dose screen, 48 h (100 = growth as untreated, 0 = no growth, -100 = all killed)
What all share (conditions): 10 µM unless noted

Assay [1] concerns DU-145 prostate.
Assay [2] deals with K-562 leukemia.
Assay [3] relates to MALME-3M melanoma.
Assay [4] relates to MDA-MB-231 breast.
In assay [5] the test system is RXF 393 renal.
Assay [6] has as its system SF-268 CNS.
For assay [7], the system named is SF-295 CNS.
The subject of assay [8] is SF-539 CNS.
For assay [9], the system named is UACC-257 melanoma.
Assay [10] concerns M14 melanoma.
Assay [11] concerns HCT-15 colon.
Assay [12] relates to HT29 colon.
In assay [13] the test system is SNB-75 CNS.
The test system of assay [14] is SNB-19 CNS.
Assay [15] deals with U251 CNS.
Assay [16] deals with PC-3 prostate.
The test system of assay [17] is SK-MEL-5 melanoma.
Assay [18] concerns UACC-62 melanoma.
The test system of assay [19] is LOX IMVI melanoma.
Assay [20] relates to SK-MEL-28 melanoma.

The panel holds about 83,000 compounds, 20% with a hit somewhere; the sample as a whole holds those more often.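 Results are percent growth after 48 hours of single-concentration exposure. 100 means growth as in untreated cells, lower positive values show inhibition; negative values down to -100 show cell death.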 Unmarked numbers belong to inactive results. The source made the active and inactive calls. The calls were made as follows: active = growth percent below 10; inactive = the rest.

Regarding `CCc1ccc(-c2ccc(COc3ccc(CC4SC(=O)NC4=O)cc3)cc2)cc1` (stereo not given), the growth in assay [1] was 88.8%; in assay [2] it was 34.8%; in assay [3] it was 67.3%; in assay [4] it was 77.3%; in [5], 102%; in assay [6], 76.7%. In addition, the growth is 75.8% in [7]; 77% in assay [8]; 86.3% in [9]; 79.6% in assay [10]; 56.4% in [11]; 103% in [12]. Further, the growth is 76.2% in [13]; 87.1% in assay [14]; 72.8% in assay [15]; 65.6% in [16]; 39.8% in assay [17]; 60.2% in assay [18]. Besides, the figures for the growth in [19] and in [20] were 63.3% and 85%, respectively.
As for `COc1ccc(OC)c([N+](=O)[O-])c1C(=O)CNC(C)=O`, the growth is 109% in assay [1]; 103% in assay [2]; 112% in assay [3]; 98.4% in assay [4]; 101% in assay [5]; 102% in [6]. Besides, the growth in [7] was 95.2%; in [8] it was 101%; in assay [9], 105%; in assay [10] it was 107%; in assay [11], 95.8%; in assay [12], 109%. Also, the growth in [13] is 107%; in [14], 93.5%; in assay [15], 97%; in [16] it was 101%; in assay [17] it was 101%; in assay [18], 95.8%. The growth is 103% in assay [19] and 114% in [20].
`CCOC(CNC(=O)c1cccc([N+](=O)[O-])c1)OCC`: the growth was 100% in assay [1]; 94% in assay [2]; 96.8% in assay [3]; 92.9% in [4]; 65.7% in assay [5]; 93.6% in [6]. For the same compound, the growth in [7] was 91.2%; in assay [8], 96.9%; in assay [9] it was 83.2%; in assay [10], 98.7%; in [11], 99.7%; in assay [12], 111%. Besides, the growth in assay [13] is 82.6%; in assay [14] it was 103%; in assay [15], 97.6%; in [16] it was 102%; in [17] it was 89.2%; in assay [18], 88%. Also, the growth in assay [19] is 89.1%; in [20], 106%.
With `COC(=O)c1c(C)[nH]c(/C=C2\N=C(c3ccc[nH]3)C=C2OC)c1C`, the growth in [1] is 9.5% (active); in assay [2], 4.3% (active); in assay [3], -69.3% (active); in assay [4] it was -40.2% (active); in assay [5] it was -33.9% (active); in [6], 18.3%. Further, the growth in assay [7] is -56.7% (active); in [8], -59.7% (active); in [9] it was -49% (active); in assay [10], -24% (active); in assay [11] it was 0.837% (active); in assay [12] it was -13.8% (active). Besides, the growth is -23.3% (active) in [13]; 30.5% in assay [14]; -27.9% (active) in [15]; 9.06% (active) in assay [16]; -99.7% (active) in [17]; -62.8% (active) in assay [18]. Also, the growth in [19] was -56.8% (active); in assay [20], -27.8% (active).
Take `CC1(C)C(=O)/C(=C\c2ccco2)C[C@]2(C)[C@H]3CC=C4[C@@H]5C[C@](C)(C(=O)O)CC[C@]5(C)CC[C@@]4(C)[C@]3(C)CC[C@@H]12`: the growth was -33.5% [100 µM] (active) in assay [1]; 4.42% [100 µM] (active) in assay [2]; -70% [100 µM] (active) in assay [3]; -58.5% [100 µM] (active) in assay [4]; -85.6% [100 µM] (active) in [5]; -77.7% [100 µM] (active) in assay [6]. The growth in assay [7] is -48.8% [100 µM] (active); in [8], -77.5% [100 µM] (active); in assay [9] it was -49.3% [100 µM] (active); in assay [10], -43.4% [100 µM] (active); in assay [11] it was -86.4% [100 µM] (active); in assay [12] it was -50.8% [100 µM] (active). Also, the growth in [13] is -82.5% [100 µM] (active); in [14], -91.7% [100 µM] (active); in assay [15], -80.8% [100 µM] (active); in assay [16] it was -32.2% [100 µM] (active); in assay [17] it was -72.7% [100 µM] (active); in assay [18], -83.7% [100 µM] (active). The growth in assay [19] was -93.6% [100 µM] (active); in assay [20] it was -75.1% [100 µM] (active).
Turning to `O=C(C[n+]1ccn(CC(OCc2ccc(Cl)cc2Cl)c2ccc(Cl)cc2Cl)c1)c1ccc(F)cc1` (stereo not given), the growth in assay [1] is -93.1% (active); in assay [2], -17.2% (active); in assay [3], -84.8% (active); in assay [4], -96.7% (active); in assay [5], -94.2% (active); in [6], -93.3% (active). Also, the growth in assay [7] is -90.2% (active); in [8], -91.9% (active); in assay [9] it was -89.6% (active); in assay [10] it was -97.3% (active); in [11], 75.7%; in assay [12], -73.8% (active). The growth is -99% (active) in assay [13]; -95.9% (active) in assay [14]; -81.7% (active) in [15]; -88.5% (active) in [16]; -99.3% (active) in [17]; -95.8% (active) in assay [18]. Besides, the growth in [19] is -87.4% (active); in assay [20], -95.5% (active).
On to `O=C1Nc2ccccc2/C1=C/C(=O)c1ccc(N2CCCCC2)cc1`, for which the growth was 66.8% in assay [1]; 68.2% in assay [2]; 69.8% in assay [3]; 82.1% in assay [4]; 77% in assay [5]; 71.7% in assay [6]. In addition, the growth in [7] was 103%; in [8], 79.3%; in [9], 97.7%; in assay [10], 107%; in assay [11] it was 79.8%; in assay [12], 32.8%. Further, the growth in [13] is 91.4%; in assay [14], 86.5%; in assay [15], 52.7%; in assay [16], 52.7%; in assay [17], 93.2%; in [18], 68.6%. For the same compound, the growth in assay [19] is 43.3%; in assay [20], 105%.
For the compound `O=C1/C(=C/c2cccc(OCc3ccccc3)c2)Oc2cc(OCCN3CCCCC3)ccc21`, the growth in [1] is 88.1%; in assay [2] it was -37.8% (active); in assay [3] it was 58.3%; in assay [4], 71%; in assay [5] it was 68.6%; in assay [6], 81%. Besides, the growth in [7] is 95.5%; in assay [8] it was 68.1%; in [9], 94.5%; in assay [10], 88.6%; in assay [11] it was -37% (active); in [12], 21%. Moreover, the growth in [13] was 76%; in assay [14], 83.9%; in [15], 61.1%; in assay [16], 47.1%; in [17], 78.6%; in assay [18], 77.8%. The values for the growth in [19] and in assay [20] were 32.1% and 76.6%, respectively.
